These results are taken from PubChem BioAssay (NCATS).

Values joined by “and” are separate entries in the source; they are usually repeats but may differ in a detail not shown here. Equal entries are not always repeated. Results filed as inconclusive are left out. Active and inactive are the calls of the source. Unless noted, calls come from the whole dose curve; as a rule, active = well fitted curve in the direction sought with a large enough effect in the repeat runs; inconclusive = weak or mixed curves; inactive = no such curve, though single readings can be large; an effect the other way counts as inactive or inconclusive.

Sequence of Cytochrome P450 2C9 (Homo sapiens) (P11712 whole entry, looked up): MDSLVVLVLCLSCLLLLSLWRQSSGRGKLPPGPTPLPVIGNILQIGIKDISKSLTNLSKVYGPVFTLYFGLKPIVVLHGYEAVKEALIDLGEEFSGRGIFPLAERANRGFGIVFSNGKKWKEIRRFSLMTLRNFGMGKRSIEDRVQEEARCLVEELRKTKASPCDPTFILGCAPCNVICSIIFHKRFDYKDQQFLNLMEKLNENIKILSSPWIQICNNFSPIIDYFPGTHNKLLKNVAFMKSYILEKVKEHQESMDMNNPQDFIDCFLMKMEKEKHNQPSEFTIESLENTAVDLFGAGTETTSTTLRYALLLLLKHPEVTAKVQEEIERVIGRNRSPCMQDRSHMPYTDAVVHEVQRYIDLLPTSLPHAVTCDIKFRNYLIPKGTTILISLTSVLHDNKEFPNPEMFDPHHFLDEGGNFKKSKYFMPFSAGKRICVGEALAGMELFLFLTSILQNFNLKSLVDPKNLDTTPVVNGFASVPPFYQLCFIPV
Sequence of Cytochrome P450 2D6 (Homo sapiens) (P10635 whole entry, looked up): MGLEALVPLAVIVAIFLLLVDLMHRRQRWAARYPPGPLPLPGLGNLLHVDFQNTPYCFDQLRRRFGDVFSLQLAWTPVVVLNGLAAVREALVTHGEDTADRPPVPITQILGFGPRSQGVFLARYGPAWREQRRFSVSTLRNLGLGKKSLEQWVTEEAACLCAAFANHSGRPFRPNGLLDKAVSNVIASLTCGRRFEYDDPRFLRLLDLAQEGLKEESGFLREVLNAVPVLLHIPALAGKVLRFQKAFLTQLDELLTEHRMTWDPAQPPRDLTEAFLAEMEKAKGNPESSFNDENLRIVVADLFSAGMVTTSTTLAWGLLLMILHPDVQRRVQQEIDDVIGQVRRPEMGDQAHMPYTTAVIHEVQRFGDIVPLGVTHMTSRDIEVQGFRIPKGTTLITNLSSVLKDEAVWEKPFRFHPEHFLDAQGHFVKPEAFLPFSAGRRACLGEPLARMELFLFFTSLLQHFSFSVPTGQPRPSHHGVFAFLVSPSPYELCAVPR

Test system in one assay: not listed separately
Description: A High-Content qHTS Against Drug Library for the Identification of Small Molecules that Inhibit DYT1 Early Onset Primary Dystonia-Associated Cell Pathology (AID 1645839; calls by dose curve). The following applies: HEK293 Flp-In EGFP-delE TorsinA, punctate imaging, 48 h; series mostly up to 46.1 µM; % pathology change, negative = correction: at the top concentration. An outline of the steps:
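Induced EGFP-delE TorsinA cells are imaged after 48 h of compound treatment. Punctate fusion-protein distribution gives the %pathology value, while nuclei counts flag toxicity. Wild-type EGFP-hTOR1A cells define the normal pattern.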
(qHTS replaces the single test concentration by a dilution series.)
Turning to `CC(C)n1c(/C=C/[C@@H](O)C[C@@H](O)CC(=O)O)c(-c2ccc(F)cc2)c2ccccc21`, the “% pathology change, negative = correction” value (shortened to “% pathology change”) is -17.4% (inactive).
For the compound `CC(C)(C)NC[C@H](O)COc1nsnc1N1CCOCC1`, the “% pathology change” value is -0.124% (inactive).
On the same count and under the same terms, to `CC1(C)OC[C@@H]2O[C@@]3(C(=O)O)OC(C)(C)O[C@H]3[C@@H]2O1` belongs 2.33% (inactive).
As to `CCC(Cc1c(I)cc(I)c(N)c1I)C(=O)O` (configuration not stated), the “% pathology change” value is 9.68% (inactive).
Still for that read-out and setting: to `C[C@]12CCC(=O)C=C1C=C[C@@H]1[C@@H]2CC[C@@]2(C)[C@H]1CC[C@@]21CCC(=O)O1` belongs 1.32% (inactive).
Take `CC(O)Cn1cnc2c1c(=O)n(C)c(=O)n2C` (configuration not stated): the “% pathology change” value is 13.2% (inactive).
The same measure, in the same setting: to `O=C(c1ccc(F)cc1)C1CCN(CCn2c(=S)[nH]c3ccccc3c2=O)CC1` belongs -0.957% (inactive).
Consider `O=C(O)C1(C(=O)O)CCC1.[NH2-].[NH2-].[Pt+2]`, for which the “% pathology change” value is 0.664% (inactive).
For `N[C@H](C(=O)O)[C@@H](O)c1ccc(O)c(O)c1`, the “% pathology change” value is 17.8% (inactive).
The same measure, in the same setting: to `CC(C(=O)O)c1cccc(Oc2ccccc2)c1` (configuration not stated) belongs -11.1% (inactive).

The target of a further assay is Cytochrome P450 2D6 (Homo sapiens) (UniProt P10635). Description: Cytochrome P450 family 2 subfamily D member 6 (CYP2D6) small molecule antagonists: luciferase biochemical (cell-free) qHTS assay (AID 1645840). For activity change, negative = inhibition: % is set by controls: 0 for no effect and ±100 for the full control effect. Note: nearly all actives have a fitted effect of over 55% in size. Note: potency is the fitted concentration of half-maximal effect. The following applies: P450-Glo CYP2D6 enzyme, luciferin luminescence, 1 h; series mostly up to 57.4 µM; activity change, negative = inhibition: at the top concentration. An outline of the steps:
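P450-Glo CYP2D6 system: proluciferin substrate converted by enzyme to luciferin, read by luminescence proportional to activity. Enzyme-substrate mix with compound 10 min at room temperature, then NADPH regeneration 1 h before detection reagent.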
As to `COc1cc([C@H]2Oc3cc([C@H]4Oc5cc(O)cc(O)c5C(=O)[C@@H]4O)ccc3O[C@@H]2CO)ccc1O`, the “activity change, negative = inhibition” value was -9.7% (inactive).
For the compound `C[C@@]12C(=O)OC(=O)[C@]1(C)C1CCC2O1`, the “activity change, negative = inhibition” value is -1.74% (inactive).
For `CC(C)n1c(/C=C/[C@@H](O)C[C@@H](O)CC(=O)O)c(-c2ccc(F)cc2)c2ccccc21`, the “activity change, negative = inhibition” value was -9.48% (inactive).
In the case of `C[C@H]1O[C@@H](O[C@H]2CC[C@@]3(C)[C@H](CC[C@@H]4[C@@H]3C[C@@H](O)[C@]3(C)[C@@H](C5=CC(=O)OC5)CC[C@]43O)C2)C[C@H](O)[C@@H]1O[C@H]1C[C@H](O)[C@H](O[C@H]2C[C@H](O)[C@H](O[C@@H]3O[C@H](CO)[C@@H](O)[C@H](O)[C@H]3O)[C@@H](C)O2)[C@@H](C)O1`, the “activity change, negative = inhibition” value was 5.72% (inactive).
On the same count and under the same terms, next, `CCN(CC)CCOc1ccc2c(c1)C(=O)c1cc(OCCN(CC)CC)ccc1-2`: -11% (inactive); `CC1(C)OC[C@@H]2O[C@@]3(C(=O)O)OC(C)(C)O[C@H]3[C@@H]2O1`: 1.12% (inactive).
On the same count and under the same terms, next, `O=c1[nH]c(=O)n([C@H]2C[C@H](O)[C@@H](CO)O2)cc1F`: 11.4% (inactive).
Turning to `CCN(CC)CCOc1ccccc1C(=O)CCc1ccccc1`, the Potency was 0.11 µM (active).
Still for that read-out and setting: to `CCC(Cc1c(I)cc(I)c(N)c1I)C(=O)O` (configuration not stated) belongs 15.5 µM (active); to `COc1ccc(-c2cc(C(F)F)nn2-c2ccc(S(N)(=O)=O)cc2)cc1F`, 5.49 µM (active); to `CCCCCN=C(N)N/N=C/c1c[nH]c2ccc(OC)cc12`, 0.219 µM (active).
In the case of `CC[C@]12CCCN3CCc4c(n(c5ccccc45)C(=O)C1)[C@@H]32`, the Potency was 0.0871 µM (active).
Still for that read-out and setting: next, `CN(C)CCOC(c1ccc(Cl)cc1)c1ccccn1` (configuration not stated): 15.5 µM (active).
For the compound `CCC(CC)(CC(=O)Nc1cccc(/C=C/c2nc(C3CCC3)cs2)c1)C(=O)O`, the “activity change, negative = inhibition” value was -15.5% (inactive).
`CNCCCCOc1ccccc1Cc1ccccc1`: the Potency was 0.692 µM (active).
Same read-out and setting: to `Nc1nc(Cl)nc2c1ncn2[C@@H]1O[C@H](CO)[C@@H](O)[C@@H]1F` belongs “inactive”.
`C[C@]12CCC(=O)C=C1C=C[C@@H]1[C@@H]2CC[C@@]2(C)[C@H]1CC[C@@]21CCC(=O)O1`: the “activity change, negative = inhibition” value is -21.9% (inactive).
`CCCCCCCCNC(C)C(O)c1ccc(SC(C)C)cc1` (configuration not stated): the Potency is 1.38 µM (active) and 8.49 µM (active).
For the compound `CCOC(=O)c1ccc(N)cc1`, the “activity change, negative = inhibition” value is 0.695% (inactive).
Still for that read-out and setting: to `C#C[C@]1(O)CC[C@H]2[C@@H]3CCc4cc(OC)ccc4[C@H]3CC[C@@]21C` belongs -6.77% (inactive).
On to `C#C[C@]1(OC(C)=O)CC[C@H]2[C@@H]3CCC4=C/C(=N/O)CC[C@@H]4[C@H]3CC[C@@]21CC`, for which the Potency is 2.68 µM (active).
The same measure, in the same setting: next, `N/C(=N\N=C\c1ccc(Cl)cc1)N/N=C/c1ccc(Cl)cc1`: 15.5 µM (active); `CCCCCCCCCCCCCC[N+](C)(C)Cc1ccccc1`: 0.347 µM (active); `O=C(c1ccc(F)cc1)C1CCN(CCn2c(=S)[nH]c3ccccc3c2=O)CC1`: 0.776 µM (active).
With `O=C(O)C1(C(=O)O)CCC1.[NH2-].[NH2-].[Pt+2]`, the Potency was 19.5 µM (active).
For the compound `CCO[C@@H]1O[C@H](C(COCc2ccccc2)OCc2ccccc2)[C@H](OCc2ccccc2)[C@H]1O` (some centres not stated), the Potency is 11 µM (active).
Same read-out and setting: next, `O=C(CN1CCN(Cc2ccc3c(c2)OCO3)CC1)N1c2ccccc2Sc2ccccc21`: 0.195 µM (active).
Turning to `CCOC(=O)C(C#N)=C(c1ccccc1)c1ccccc1`, the “activity change, negative = inhibition” value is -2.09% (inactive).
As to `CCN(CC)CCNc1ccc(CO)c2sc3ccccc3c(=O)c12`, the Potency was 4.36 µM (active).
As to `O=C(O)C(Cc1cc(I)c(O)c(I)c1)c1ccccc1` (configuration not stated), the Potency entry was “inactive”.
For `N[C@H](C(=O)O)[C@@H](O)c1ccc(O)c(O)c1`, the “activity change, negative = inhibition” value was 4.66% (inactive).
Take `CC(C(=O)O)c1cccc(Oc2ccccc2)c1` (configuration not stated): the “activity change, negative = inhibition” value is -0.199% (inactive).

Another assay addresses Cytochrome P450 2C9 (Homo sapiens) (UniProt P11712). Description: Cytochrome P450 family 2 subfamily C member 9 (CYP2C9) small molecule antagonists: luciferase biochemical (cell-free) qHTS assay (AID 1645842). For activity change, negative = inhibition: % is set by controls: 0 for no effect and ±100 for the full control effect. Note: nearly all actives have a fitted effect of over 55% in size. Note: potency is the fitted concentration of half-maximal effect. To be noted: P450-Glo CYP2C9 enzyme assay, luciferin luminescence; series mostly up to 57.4 µM; activity change, negative = inhibition: at the top concentration. The gist of the method:
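P450-Glo CYP2C9 system: proluciferin substrate with enzyme in mix containing 0.4% BSA, 10 min at room temperature, then NADPH regeneration solution added and incubated 1 h at 37C. Detection reagent stopped reaction; luminescence read after 20 min as RLU.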
As for `c1ccc(CC2=NCCN2)cc1`, the “activity change, negative = inhibition” value is 2.05% (inactive).
In the case of `COc1cc([C@H]2Oc3cc([C@H]4Oc5cc(O)cc(O)c5C(=O)[C@@H]4O)ccc3O[C@@H]2CO)ccc1O`, the Potency was 8.71 µM (active).
In the case of `C[C@@]12C(=O)OC(=O)[C@]1(C)C1CCC2O1`, the “activity change, negative = inhibition” value was 3.09% (inactive).
The same measure, in the same setting: next, `C[C@H]1O[C@@H](O[C@H]2CC[C@@]3(C)[C@H](CC[C@@H]4[C@@H]3C[C@@H](O)[C@]3(C)[C@@H](C5=CC(=O)OC5)CC[C@]43O)C2)C[C@H](O)[C@@H]1O[C@H]1C[C@H](O)[C@H](O[C@H]2C[C@H](O)[C@H](O[C@@H]3O[C@H](CO)[C@@H](O)[C@H](O)[C@H]3O)[C@@H](C)O2)[C@@H](C)O1`: 14.3% (inactive); `CCN(CC)CCOc1ccc2c(c1)C(=O)c1cc(OCCN(CC)CC)ccc1-2`: -0.376% (inactive); `CC(C)(C)NC[C@H](O)COc1nsnc1N1CCOCC1`: -1.48% (inactive).
`CC1(C)OC[C@@H]2O[C@@]3(C(=O)O)OC(C)(C)O[C@H]3[C@@H]2O1`: the “activity change, negative = inhibition” value is 15% (inactive).
Same read-out and setting: to `O=c1[nH]c(=O)n([C@H]2C[C@H](O)[C@@H](CO)O2)cc1F` belongs 8.36% (inactive).
On the same count and under the same terms, to `CCN(CC)CCOc1ccccc1C(=O)CCc1ccccc1` belongs -11.6% (inactive).
Take `COc1ccc(-c2cc(C(F)F)nn2-c2ccc(S(N)(=O)=O)cc2)cc1F`: the Potency is 6.17 µM (active).
Regarding `CCCCCN=C(N)N/N=C/c1c[nH]c2ccc(OC)cc12`, the “activity change, negative = inhibition” value was -1.04% (inactive).
Same read-out and setting: next, `CN(C)CCOC(c1ccc(Cl)cc1)c1ccccn1` (configuration not stated): 0.392% (inactive); `CNCCCCOc1ccccc1Cc1ccccc1`: -1.41% (inactive).
`Nc1nc(Cl)nc2c1ncn2[C@@H]1O[C@H](CO)[C@@H](O)[C@@H]1F`: the Potency result was “inactive”.
Regarding `CCCCCCCCNC(C)C(O)c1ccc(SC(C)C)cc1` (configuration not stated), the “activity change, negative = inhibition” value was 5.54% (inactive).
For the compound `C#C[C@]1(O)CC[C@H]2[C@@H]3CCc4cc(OC)ccc4[C@H]3CC[C@@]21C`, the Potency is 6.92 µM (active) and 4.25 µM (active).
On the same count and under the same terms, to `C#C[C@]1(OC(C)=O)CC[C@H]2[C@@H]3CCC4=C/C(=N/O)CC[C@@H]4[C@H]3CC[C@@]21CC` belongs 952 nM (active) and 7.76 µM (active).
On to `N/C(=N\N=C\c1ccc(Cl)cc1)N/N=C/c1ccc(Cl)cc1`, for which the Potency is 13.8 µM (active).
Turning to `CCO[C@@H]1O[C@H](C(COCc2ccccc2)OCc2ccccc2)[C@H](OCc2ccccc2)[C@H]1O` (some centres not stated), the Potency was 3.09 µM (active).
On to `CC1(COc2ccc(CC3SC(=O)NC3=O)cc2)CCCCC1` (configuration not stated), for which the “activity change, negative = inhibition” value was 1.74% (inactive).
As for `O=C(CN1CCN(Cc2ccc3c(c2)OCO3)CC1)N1c2ccccc2Sc2ccccc21`, the Potency was 7.76 µM (active).
Take `CCOC(=O)C(C#N)=C(c1ccccc1)c1ccccc1`: the Potency is 2.45 µM (active).
With `CCN(CC)CCNc1ccc(CO)c2sc3ccccc3c(=O)c12`, the “activity change, negative = inhibition” value was 9.24% (inactive).
As to `O=C(O)C(Cc1cc(I)c(O)c(I)c1)c1ccccc1` (configuration not stated), the Potency was 15.1 µM (active) and 11 µM (active).
Regarding `N[C@H](C(=O)O)[C@@H](O)c1ccc(O)c(O)c1`, the “activity change, negative = inhibition” value is 1.42% (inactive).
